Cycloheximide cs: affects cycloheximide protein synthesis inhibition readout, counter-screen; max response, %; actives 12% (n = 300,000); cell reporter, cycloheximide protein synthesis inhibition counterscreen; in the data active means max response mostly above about 13%, no sharp cut-off; inactive means mostly below about 14%; further: read at 38.3 µM for the half of the compounds with a filed dose; 0% is about no effect
Pf growth 96h: P. falciparum growth inhibition at 96 hours. P. falciparum luciferase reporter growth, 96 h. Potency, µM (highest dose often 28.7 µM), inactives show at the highest dose activity change, negative = inhibition, most hits filed as inhibitors. actives 6.9% (n = 320,000). AID 504834; further: potency means the concentration at half of the fitted maximal effect; on the % scale 0 is the no-effect control and ±100 the full control effect
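P. falciparum expressing integrated firefly luciferase, in erythrocytes at 2% hematocrit, 0.05% parasitemia, incubated with compounds 96 h at 37 C, 5% CO2. Growth inhibition read as loss of luminescence; two-generation exposure targets delayed-death apicoplast inhibitors.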
Pf growth 48h: inhibits P. falciparum growth in the first generation, 48 h; P. falciparum luciferase growth in erythrocytes, 48 h; Potency, µM (highest dose often 28.7 µM), for the others: at the top dose activity change, negative = inhibition, hits mostly inhibitors; actives 5.9% (n = 310,000); AID 504832; further: potency means the concentration at half of the fitted maximal effect; on the % scale 0 is the no-effect control and ±100 the full control effect
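Cell-based growth assay: transgenic P. falciparum expressing firefly luciferase, cultured in red cells within RPMI 1640 containing 0.5% w/v Albumax, 24 mM bicarbonate and gentamycin. A drop in luciferase activity indicates inhibition.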
AMA1-RON2 inh: inhibitors of Plasmodium falciparum AMA1-RON2 interaction; AlphaScreen AMA1-biotinylated RON2 peptide binding; AID 720542; actives 0.2% (n = 360,000); Potency, µM (doses to about 58.2 µM), without a hit: at the top dose activity change, negative = inhibition, most hits filed as inhibitors;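 further: potency means the concentration at half of the fitted maximal effect; 0% = vehicle wells and -100% = peptide control; nearly all actives have a fitted effect of over 45% in size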
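AMA1 (3D7) with his tag at 25 nM final met compounds first, then biotinylated RON2 peptide at 25 nM; detection used donor plus acceptor beads, 10 µg/mL apiece, read by AlphaScreen after 30 min at room temperature.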
HCV inhibitor: inhibitors of hepatitis C virus infection | Huh7.5.1 HCVcc-Cre infection, luciferase reporter, 44 h | Potency, µM (doses to about 41.8 µM), without a hit: at the top dose activity change, negative = inhibition, actives largely listed as inhibitors | actives 3.4% (n = 340,000) | AID 651820; further: potency means the concentration at half of the fitted maximal effect; on the % scale 0 is the no-effect control and ±100 the full control effect
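Cells seeded at 1,000/well and cultured 4 h, then compounds added followed by HCVcc-Cre virus (~0.5 moi). After 44 h further culture, luciferase substrate was added, plates held 15 min at room temperature, and luminescence read for 15 sec.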
Shiga inhibitor: blocks Shiga toxin action in Vero cells; Vero cells, Shiga toxin protein synthesis inhibition reporter; inhibition, % at 38.7 µM; actives 9.2% (n = 290,000); in the data active means inhibition mostly above about 28%, no sharp cut-off; inactive means mostly below about 43%; further: 0% is about no effect
* = called active by the depositor; [ ] = dose if it differs, or a comment. This is a sample that favours compounds with a hit; in the whole collection about 21% have one here. Unless noted, the call rests on the fitted dose curve; in most records, active means well fitted curve in the direction sought with a large enough effect; inconclusive means small, poorly fitted or top-dose-only effect, or another doubt; inactive means no such curve, though single readings can be large; an effect the other way counts as inactive or inconclusive.

CC1(C)OC(=O)C2=C(C[C@@H](C3CCCCC3)O[C@H]2c2ccc(F)cc2)O1 was read as AMA1-RON2 inh -0.1%.
Screening COc1ccc(/C=C/C(=O)OCC(=O)NC2CCCCC2C)c(OC)c1 (stereo unspecified) returned Pf growth 96h -23.1%, Pf growth 48h -20.6%, AMA1-RON2 inh -1.4% and HCV inhibitor 1.4%.
`Cc1csc(NC(=O)CSc2nc3[nH]c(=O)cc(O)c3s2)n1` gave AMA1-RON2 inh -4.8% and HCV inhibitor 10µM*.
`COc1ccccc1N1CCN(C(=O)[C@@H]2CCCN2C2=NS(=O)(=O)c3ccccc32)CC1` gave AMA1-RON2 inh 11.1%.
`COc1cccc(/C=N/n2nnnc2N)c1O` gave Cycloheximide cs 21.2*, Pf growth 96h 34.3%, Pf growth 48h 25.1%, AMA1-RON2 inh 0.3%, HCV inhibitor -6.7% and Shiga inhibitor 58.8*.
For CCOc1cc(OCC)cc(C(=O)NCCN2CCC(n3c(=O)[nH]c4ccccc43)CC2)c1 the results were AMA1-RON2 inh -26.5%.
For Cc1ccc(NC(=O)CN(C)S(=O)(=O)c2cccs2)cc1C the results were Cycloheximide cs 35.0*, Pf growth 48h 37.6%, AMA1-RON2 inh -0.7%, HCV inhibitor 9.9% and Shiga inhibitor 89.9*.
`COc1ccc(C(C(=O)Nc2ccc(F)cc2)N2CCN(C(=O)c3ccco3)CC2)cc1` (stereo unspecified) gave AMA1-RON2 inh 0.0%.
`CC1=C(C(=O)N2CCOCC2)CC(CC(=O)NCCCCc2ccccc2)C(=O)N1CCC1=CCCCC1` (stereo unspecified) gave AMA1-RON2 inh -7.8%.
For CCOC(=O)c1ccc2nc(NC(=O)c3cccs3)sc2c1 the results were Cycloheximide cs 39.3*, Pf growth 96h 292.2%, Pf growth 48h 141.5%, AMA1-RON2 inh -6.4%, HCV inhibitor -22.7% and Shiga inhibitor 43.8*.
`Cc1ccc(NC(=O)c2noc3c2CCc2ccccc2-3)cc1` gave Cycloheximide cs 34.4*, Pf growth 96h 18.9%, AMA1-RON2 inh -9.8%, HCV inhibitor -4.4% and Shiga inhibitor 47.5*.
COc1ccc(Cc2nc3ccc(C(=O)N4C[C@@H](C)O[C@@H](C)C4)cc3o2)cc1OC was read as Cycloheximide cs 43.7*, Pf growth 96h 22.5%, Pf growth 48h inconclusive, AMA1-RON2 inh -2.2%, HCV inhibitor inconclusive and Shiga inhibitor 62.5*.
For CCN1CCc2nc(NC(=O)c3ccccc3)sc2C1 the results were Cycloheximide cs 9.9, Pf growth 96h 195.8%, Pf growth 48h 157.0%, AMA1-RON2 inh 9.3%, HCV inhibitor -3.1% and Shiga inhibitor 25.9.
Screening COc1ccccc1NC(=O)COC(=O)CC(C)(C)CC1=NS(=O)(=O)c2ccccc2N1 returned Cycloheximide cs -2.3, Pf growth 96h inconclusive, Pf growth 48h inconclusive, AMA1-RON2 inh 13.2%, HCV inhibitor inconclusive and Shiga inhibitor 7.3.
CCC1COC(c2cccn2Cc2ccc(Cl)cc2)=N1 (stereo unspecified) was read as Cycloheximide cs 12.4, Pf growth 96h inconclusive, Pf growth 48h 46.4%, AMA1-RON2 inh inconclusive, HCV inhibitor 16.1% and Shiga inhibitor -1.0.
Screening Cc1ccc(NC(=O)COc2cccc(Oc3ccccc3)c2)cc1S(=O)(=O)N1CCOCC1 returned Pf growth 96h inconclusive, Pf growth 48h 10.4µM*, AMA1-RON2 inh -1.5%[11.6 µM] and HCV inhibitor 3.16µM*.
`O=C(Nc1ccccc1)N1CC=C(c2ccccc2)CC1` gave Cycloheximide cs 36.0*, Pf growth 48h 170.4%, HCV inhibitor 8.7% and Shiga inhibitor 79.5*.
Screening COc1ccc(/C(O)=C2/C(=O)C(=O)N(c3ccccn3)C2c2ccc(F)cc2)cc1 (stereo unspecified) returned Cycloheximide cs -0.5, Pf growth 96h 6.57µM*, Pf growth 48h -12.1%, AMA1-RON2 inh -5.9%, HCV inhibitor 12.2% and Shiga inhibitor 16.0.
For O=C(NCc1cccc(F)c1)c1ccc2nc(N3CCOCC3)sc2c1 the results were Cycloheximide cs 9.9, Pf growth 96h -11.3%, Pf growth 48h -17.9%, AMA1-RON2 inh -3.2%, HCV inhibitor -21.7% and Shiga inhibitor 16.0.
`CCN(C[C@H]1N[C@@](Cc2ccccc2)(C(=O)OC)[C@H]2C(=O)N(Cc3ccccc3)C(=O)[C@@H]12)C(=O)Nc1ccc(C(F)(F)F)cc1` gave AMA1-RON2 inh -5.3% and HCV inhibitor 12.6µM*.
For CC1CCCN(C2=C(NS(=O)(=O)c3ccc(Br)cc3)C(=O)c3ccccc3C2=O)C1 (stereo unspecified) the results were Cycloheximide cs 3.6, Pf growth 96h 2.1%, Pf growth 48h inconclusive, AMA1-RON2 inh inconclusive, HCV inhibitor 4.9% and Shiga inhibitor 25.3.
For CCN(CC1COc2ccccc2O1)S(=O)(=O)c1ccc(C)cc1 (stereo unspecified) the results were Cycloheximide cs -3.4, Pf growth 96h 18.0%, Pf growth 48h -3.1%, AMA1-RON2 inh 16.6%, HCV inhibitor inconclusive and Shiga inhibitor 0.1.
`O=C(Nc1ccc(N2CCCCC2)cc1)c1ccc([N+](=O)[O-])o1` gave Cycloheximide cs 35.0*, Pf growth 96h inconclusive, Pf growth 48h -23.3%, AMA1-RON2 inh -27.3%, HCV inhibitor inconclusive and Shiga inhibitor 103.9*.
Screening CC(C)Cn1c(N)c(C(=O)COC(=O)CC23CC4CC(CC(C4)C2)C3)c(=O)n(C)c1=O returned Cycloheximide cs -7.0, Pf growth 96h inconclusive, AMA1-RON2 inh -7.5%, HCV inhibitor 6.31µM* and Shiga inhibitor -10.4.
CC(=O)Nc1ccc(Sc2ncccc2C(=O)Nc2cc(Cl)cc(Cl)c2)cn1 was read as Cycloheximide cs -4.2, Pf growth 96h 5.4%, Pf growth 48h -6.7%, AMA1-RON2 inh -11.0%, HCV inhibitor -8.7% and Shiga inhibitor 0.2.
For O=C(/C=C/c1ccc(Cl)cc1)N1CCN(CCN2C(=O)c3cccc4cccc(c34)C2=O)CC1 the results were AMA1-RON2 inh -14.8% and HCV inhibitor inconclusive.
Screening COc1ccc(N2CCN(C(=O)c3ccc(CNS(=O)(=O)c4ccc(C)cc4)cc3)CC2)cc1 returned Cycloheximide cs 13.5, Pf growth 96h inconclusive, Pf growth 48h inconclusive, AMA1-RON2 inh -21.7%, HCV inhibitor 12.6µM* and Shiga inhibitor 7.9.

Screening results: PubChem BioAssay, National Center for Advancing Translational Sciences (NCATS)
